Counter-ions that a name gives are not always drawn. Bounds are passed on as bounds.

The results in this text go back to paper PMC6792352, “Limited Chemical Structural Diversity Found to Modulate Thyroid Hormone Receptor in the Tox21 Chemical Library” (Environmental Health Perspectives, 2019).

The subject of the test is thyroid hormone receptor (endogenous TRα and TRβ). Further details: species or system GH3-TRE-Luc (rat pituitary); GH3-TRE-Luc luciferase reporter, antagonist mode against 1 nM T3, loss of signal, qHTS. The following applies: read-out: Average AC50 (uM) GH3-TRE-Antag, antagonist mode, 1 nM T3, no GH3 cytotoxicity hit.
Turning to `NC(N)=NCc1cccc(I)c1` [3-Iodobenzylguanidine hemisulfate], the AC50 turned out to be 16.3 µM. On to `C[C@]12CCC(=O)C=C1[C@@H]1C[C@@H]1[C@H]1[C@@H]3[C@@H]4C[C@@H]4[C@@]4(CCC(=O)O4)[C@@]3(C)CC[C@@H]12` [Drospirenone], for which the AC50 was 21.9 µM.

Consider `CCCCCCCC(=O)Oc1c(Br)cc(C#N)cc1Br` [Bromoxynil octanoate], for which the half-maximal activity concentration (AC50) came out at 74 µM. As to `CCCCNC1CC(C)(C)NC(C)(C)C1` [N-Butyl-2,2,6,6-tetramethylpiperidin-4-amine], the AC50 stood at 60.2 µM. To `CCCCN(CCCC)CCC(O)c1cc2c(Cl)cc(Cl)cc2c2cc(C(F)(F)F)ccc12` (stereo not drawn) [Halofantrine hydrochloride] belongs 15.6 µM. Take `Cl/C(=C\n1cncn1)c1ccc(Cl)cc1Cl` [Loreclezole hydrochloride]: the AC50 stood at 18.3 µM. Consider `COC(C)(C)CCCC(C)C/C=C/C(C)=C/C(=O)OC(C)C` (stereo not drawn) [Methoprene], for which the AC50 was 43.4 µM.

`CC(C)C[C@H](NC(=O)OCC1c2ccccc2-c2ccccc21)C(=O)O` [N-(9-Fluorenylmethoxycarbonyl)-L-leucine]: the AC50 was greater than 90 µM.

In the case of `C#C[C@]1(O)C=C[C@H]2[C@@H]3CCC4=CC(=O)CC[C@@H]4[C@H]3CC[C@@]21CC` [Gestodene], the AC50 was determined as 15.5 µM. As to `CC1=CC(C)(C)Nc2ccccc21` [1,2-Dihydro-2,2,4-trimethylquinoline, polymer], the AC50 stood at 28 µM. As for `CNC(=O)Nc1ccc(Cl)c(Cl)c1` [N-(3,4-Dichlorophenyl)-N'-methylurea], the figure is 48.2 µM; as for `OCc1c[nH]c2ccccc12` [Indole-3-carbinol], 58.4 µM.

For the molecule `CC(C(=O)O)c1ccc2c(c1)CC(=O)c1ccccc1S2` (stereo not drawn) [Zaltoprofen], the AC50 came out at 29.1 µM. Take `CC(C)=CCC[C@](C)(O)[C@@H]1CC=C(C)CC1` [Levomenol]: the AC50 turned out to be 38 µM.

Take `CC(C)(O)c1cnn2c(-c3ccc(F)c(-c4c(F)cccc4C#N)c3)cnc2n1` [PharmaGSID_47330]: the AC50 amounted to 42.1 µM. As to `CC(C)c1cccc(C(C)C)c1N1C(=O)c2ccc(O)cc2C1=O` [5HPP-33], the AC50 came out at 5.01 µM. `CCCCCCC[N+](CC)(CC)CCCCc1ccc(Cl)cc1` [Clofilium tosylate]: the AC50 is 16.3 µM.

As to `Cc1c(COC(=O)[C@@H]2[C@H](/C=C(\Cl)C(F)(F)F)C2(C)C)cccc1-c1ccccc1` (racemic) [Bifenthrin], the AC50 was 17.5 µM.

Regarding `CC(C(=O)O)c1ccc(-c2ccccc2)c(F)c1` (stereo not drawn) [Flurbiprofen], the AC50 is greater than 20 µM.

As for `c1ccc2c(c1)Cc1ccccc1-2` [Fluorene], the AC50 came out at 55.8 µM.

In the case of `CC1(C)N=C(N)N=C(N)N1c1ccc(Cl)cc1` [Cycloguanil hydrochloride], the AC50 is 28.6 µM.

Take `CCOc1ccc2[nH]cc(C(=O)NCc3ccccc3)c(=O)c2n1` [CP-457920]: the AC50 worked out at 45.2 µM.

As for `COc1ccc(Cc2nccc3cc(OC)c(OC)cc23)cc1OC` [Papaverine hydrochloride], the AC50 came out at 15.6 µM.

Regarding `CC1(C)[C@H](C(=O)O[C@H](C#N)c2cccc(Oc3ccccc3)c2)[C@@H]1C=C(Br)Br` [Deltamethrin], the AC50 was 76.3 µM. Turning to `Nc1ccc(Oc2ccc(Cl)cc2)cc1` [4-Chloro-4'-aminodiphenyl ether], the AC50 was 40.7 µM. In the case of `CO[C@@H]1[C@H](OC(=O)/C=C/C=C/C=C/C=C/C(=O)O)CC[C@]2(CO2)[C@H]1[C@@]1(C)O[C@@H]1CC=C(C)C` [Fumagillin], the AC50 worked out at 0.0177 µM. Regarding `CC1(C)C(/C=C(\Cl)C(F)(F)F)C1C(=O)OC(C#N)c1cccc(Oc2ccccc2)c1` (stereo not drawn) [alpha-Cyhalothrin], the concentration at half-maximal activity (AC50) was determined as 26.1 µM. As for `CC(C)=CCC/C(C)=C/CC/C(C)=C/CC/C(C)=C/CC1=C(C)C(=O)c2ccccc2C1=O` [Menatetrenone], the figure is 24.9 µM. For the molecule `C[C@]12C[C@H](O)[C@H]3[C@@H](CCC4=CC(=O)CC[C@@]43C)[C@@H]1CC[C@@H]2C(=O)CO` [Corticosterone], the AC50 is greater than 50 µM. As for `CCCCOC(=O)c1ccc(N)cc1` [Butyl 4-aminobenzoate], the AC50 is 21.8 µM. On to `Oc1cc(Cl)cc(Cl)c1Cl` [2,3,5-Trichlorophenol], for which the half-maximal activity concentration (AC50) amounted to 57 µM. `CC(C)C(C(=O)OC(C#N)c1cccc(Oc2ccccc2)c1)c1ccc(OC(F)F)cc1` (stereo not drawn) [Flucythrinate]: the AC50 was 32.5 µM. As for `CCOC(=O)C(C)OC(=O)c1cc(Oc2ccc(C(F)(F)F)cc2Cl)ccc1[N+](=O)[O-]` (stereo not drawn) [Lactofen], the figure is 81.8 µM; as for `CC(C)NC(=O)N1CC(=O)N(c2cc(Cl)cc(Cl)c2)C1=O` [Iprodione], 59.3 µM; as for `Cl/C=C\C[N+]12CN3CN(CN(C3)C1)C2` [Chloroallyl methenamine chloride], 89.1 µM.

On to `Sc1ccccc1` [Benzenethiol], for which the AC50 was determined as 44.5 µM. Consider `CC[C@H](C)COC(=O)/C=C/c1ccc(N=Cc2ccc(OC)cc2)cc1` [(+)-2-Methylbutyl-4-methoxybenzyladine-4'-aminocyannate], for which the AC50 was 62 µM. In the case of `C=CCNC1=C2C[C@@H](C)C[C@H](OC)[C@H](O)[C@@H](C)/C=C(\C)[C@H](OC(N)=O)[C@@H](OC)/C=C\C=C(/C)C(=O)NC(=CC1=O)C2=O` [Tanespimycin], the AC50 was 0.306 µM. As for `Oc1ccc2c(c1)-c1ccccc1C2` [3-Hydroxyfluorene], the figure is 91.5 µM.
